# Where two headings read alike, the source gives them in different places.
# How the values were obtained:
# Parameters in all cases: species or system human, MV4-11 + K-562 + COLO205 + SK-N-BE2 + OVCAR-8
# [1] = tested on: CLK1; conditions: read-out: apparent Kd; compound concentrations:100 nM and 1000 nM (sheet 'Samples'); n = 1
# [2] = tested on: CLK2; conditions: read-out: apparent Kd; compound concentrations:100 nM and 1000 nM (sheet 'Samples'); n = 1
# [3] = tested on: CLK4; conditions: read-out: apparent Kd, n = 1
# [4] = tested on: GAK; conditions: read-out: apparent Kd; compound concentrations:100 nM and 1000 nM (sheet 'Samples'); n = 1
# [5] = tested on: MAPK10; conditions: read-out: apparent Kd, n = 1
# [6] = tested on: MAPK8; conditions: read-out: apparent Kd, n = 1
# [7] = tested on: MAPK9; conditions: read-out: apparent Kd, n = 1
# [8] = tested on: PTK2B; conditions: read-out: apparent Kd; compound concentrations:100 nM and 1000 nM (sheet 'Samples'); n = 1
# [9] = tested on: PTK2; conditions: read-out: apparent Kd; compound concentrations:100 nM and 1000 nM (sheet 'Samples'); n = 1
# [10] = tested on: TNK1; conditions: read-out: apparent Kd; compound concentrations:100 nM and 1000 nM (sheet 'Samples'); n = 1
# [11] = tested on: TTK; conditions: read-out: apparent Kd; compound concentrations:100 nM and 1000 nM (sheet 'Samples'); n = 1
# [12] = tested on: CSNK1A1; conditions: read-out: apparent Kd, compound concentrations: 100 nM and 1000 nM (sheet 'Samples'), n = 1
# [13] = tested on: CSNK1D; conditions: read-out: apparent Kd, compound concentrations: 100 nM and 1000 nM (sheet 'Samples'), n = 1
# [14] = tested on: CSNK1E; conditions: read-out: apparent Kd, compound concentrations: 100 nM and 1000 nM (sheet 'Samples'), n = 1
# [15] = tested on: MAPK11; conditions: read-out: apparent Kd; compound concentrations: 100 nM and 1000 nM (sheet 'Samples'), CATDS: 7.8830615244885299E-2; n = 1
# [16] = tested on: MAPK14; conditions: read-out: apparent Kd, compound concentrations: 100 nM and 1000 nM (sheet 'Samples'), n = 1
# [17] = tested on: NLK; conditions: read-out: apparent Kd; compound concentrations: 100 nM and 1000 nM (sheet 'Samples'), CATDS: 7.7822094948188494E-2; n = 1
# [18] = tested on: RIPK2; conditions: read-out: apparent Kd, compound concentrations: 100 nM and 1000 nM (sheet 'Samples'), n = 1
# [19] = tested on: RIPK3; conditions: read-out: apparent Kd; compound concentrations: 100 nM and 1000 nM (sheet 'Samples'), CATDS: 4.8358331607940903E-2; n = 1
# [20] = tested on: MAPKAPK2; conditions: read-out: apparent Kd, compound concentrations: 100 nM and 1000 nM (sheet 'Samples'), n = 1
# [21] = tested on: CSNK2A1;CSNK2A3; conditions: read-out: apparent Kd; compound concentrations: 100 nM and 1000 nM (sheet 'Samples'), CATDS: 0.28521766566088902; n = 1
# [22] = tested on: CSNK2A2; conditions: read-out: apparent Kd; compound concentrations: 100 nM and 1000 nM (sheet 'Samples'), CATDS: 0.32436684951211903; n = 1
# [23] = tested on: DYRK1A; conditions: read-out: apparent Kd; compound concentrations: 100 nM and 1000 nM (sheet 'Samples'), CATDS: 0.224085831089785; n = 1
# [24] = tested on: FN3KRP; conditions: read-out: apparent Kd; compound concentrations: 100 nM and 1000 nM (sheet 'Samples'), CATDS: 4.0325276132441398E-2; n = 1
# [25] = tested on: FN3K; conditions: read-out: apparent Kd; compound concentrations: 100 nM and 1000 nM (sheet 'Samples'), CATDS: 3.5729467318233003E-2; n = 1
# [26] = tested on: MAPK1; conditions: read-out: apparent Kd; compound concentrations: 100 nM and 1000 nM (sheet 'Samples'), CATDS: 3.8538636035205603E-2; n = 1
# [27] = tested on: NUAK2; conditions: read-out: apparent Kd; compound concentrations: 100 nM and 1000 nM (sheet 'Samples'), CATDS: 3.7503176439752997E-2; n = 1
# [28] = tested on: PAK6; conditions: read-out: apparent Kd; compound concentrations: 100 nM and 1000 nM (sheet 'Samples'), CATDS: 3.6851014087153897E-2; n = 1
# [29] = tested on: PDXK; conditions: read-out: apparent Kd; compound concentrations: 100 nM and 1000 nM (sheet 'Samples'), CATDS: 4.2866477052702801E-2; n = 1
# [30] = tested on: PRKD1; conditions: read-out: apparent Kd; compound concentrations: 100 nM and 1000 nM (sheet 'Samples'), CATDS: 5.7643815107824597E-2; n = 1
# [31] = tested on: PRKD2; conditions: read-out: apparent Kd; compound concentrations: 100 nM and 1000 nM (sheet 'Samples'), CATDS: 6.6871929523774506E-2; n = 1
# [32] = tested on: PRKD3; conditions: read-out: apparent Kd; compound concentrations: 100 nM and 1000 nM (sheet 'Samples'), CATDS: 6.6409082952543802E-2; n = 1
# [33] = compound concentrations:100 nM and 1000 nM (sheet 'Samples')
compound,measurement,setting,value
COc1cc(N2CCN(C(C)C)CC2)ccc1Nc1nc(Nc2ccc(F)cc2C(=O)NC[C@@H](O)CO)c2cc[nH]c2n1 [GSK1392956A],potency estimated from few doses,[1],0.415 µM
same,potency estimated from few doses,[2],0.811 µM
same,potency estimated from few doses,[3]; [33],0.684 µM
same,potency estimated from few doses,[4],0.0504 µM
same,potency estimated from few doses,[5]; [33],0.0921 µM
same,potency estimated from few doses,[6]; [33],0.14 µM
same,potency estimated from few doses,[7]; [33],0.531 µM
same,potency estimated from few doses,[8],0.188 µM
same,potency estimated from few doses,[9],0.37 µM
same,potency estimated from few doses,[10],0.577 µM
same,potency estimated from few doses,[11],0.053 µM
CN1CCC(n2cnc(-c3ccc(F)cc3)c2-c2ccnc(Nc3ccccc3)n2)CC1 [SB-236687],potency estimated from few doses,[12]; CATDS: 5.98984637657098E-2,0.341 µM
same,potency estimated from few doses,[13]; CATDS: 0.13245154437339501,0.0303 µM
same,potency estimated from few doses,[14]; CATDS: 9.7404692081277694E-2,0.0662 µM
same,potency estimated from few doses,"[5]; compound concentrations: 100 nM and 1000 nM (sheet 'Samples'), CATDS: 9.1300875893450595E-2",0.079 µM
same,potency estimated from few doses,[15],0.122 µM
same,potency estimated from few doses,[16]; CATDS: 0.23867511815935299,0.00698 µM
same,potency estimated from few doses,"[6]; compound concentrations: 100 nM and 1000 nM (sheet 'Samples'), CATDS: 4.9540433468536101E-2",1.08 µM
same,potency estimated from few doses,"[7]; compound concentrations: 100 nM and 1000 nM (sheet 'Samples'), CATDS: 8.0964581891509499E-2",0.112 µM
same,potency estimated from few doses,[17],0.127 µM
same,potency estimated from few doses,[18]; CATDS: 6.8515245953885195E-2,0.196 µM
same,potency estimated from few doses,[19],1.33 µM
Fc1ccc(-c2ncn(CCCNCc3ccccc3)c2-c2ccncc2)cc1 [SB-210486],potency estimated from few doses,[12]; CATDS: 0.128304526213217,1.36 µM
same,potency estimated from few doses,[13]; CATDS: 0.26868989903925999,0.28 µM
same,potency estimated from few doses,[14]; CATDS: 0.162916255761588,0.716 µM
same,potency estimated from few doses,[16]; CATDS: 0.19130895998185199,0.509 µM
same,potency estimated from few doses,"[7]; compound concentrations: 100 nM and 1000 nM (sheet 'Samples'), CATDS: 0.114122400306413",2.07 µM
same,potency estimated from few doses,[20]; CATDS: 0.22954264686774201,0.363 µM
N=C1N=C(N)S/C1=C\c1ccc2ncccc2c1 [RO4509407-000],potency estimated from few doses,"[3]; compound concentrations: 100 nM and 1000 nM (sheet 'Samples'), CATDS: 0.20208548416979799",1.31 µM
same,potency estimated from few doses,[21],0.612 µM
same,potency estimated from few doses,[22],0.488 µM
same,potency estimated from few doses,[23],1.01 µM
CC(CO)Nc1cc(-c2[nH]c3cccnc3c2-c2ccc(F)cc2)ccn1.Cl (stereo not drawn) [RO3202312-001],potency estimated from few doses,[13]; CATDS: 9.2931032054770199E-2,0.0482 µM
same,potency estimated from few doses,[14]; CATDS: 6.9907661952316402E-2,0.115 µM
same,potency estimated from few doses,[24],0.967 µM
same,potency estimated from few doses,[25],1.99 µM
same,potency estimated from few doses,[16]; CATDS: 0.154329578320028,0.0121 µM
same,potency estimated from few doses,[26],1.24 µM
same,potency estimated from few doses,"[6]; compound concentrations: 100 nM and 1000 nM (sheet 'Samples'), CATDS: 4.79247089655142E-2",0.44 µM
same,potency estimated from few doses,"[7]; compound concentrations: 100 nM and 1000 nM (sheet 'Samples'), CATDS: 0.13086781986766799",0.0186 µM
same,potency estimated from few doses,[20]; CATDS: 0.22131403995385401,0.00481 µM
same,potency estimated from few doses,[27],1.45 µM
same,potency estimated from few doses,[28],1.62 µM
same,potency estimated from few doses,[29],0.716 µM
same,potency estimated from few doses,[30],0.219 µM
same,potency estimated from few doses,[31],0.132 µM
same,potency estimated from few doses,[32],0.135 µM
same,potency estimated from few doses,[18]; CATDS: 4.9490640044255602E-2,0.386 µM
